Source: PubChem (National Center for Advancing Translational Sciences (NCATS))
A selection: hits, their analogues and other compounds. The true share with any hit is near 2.4%.
Tb PGK inh – T. brucei PGK inhibition. Potency, µM (top dose mostly 57.5 µM), without a hit: top-dose activity change, negative = inhibition, hits mostly inhibitors. PGK/GAPDH coupled, Kinase-Glo luminescence, 60 min. AID 602233. 0.043% of 380,000 active; note: % is set by controls: 0 for no effect and ±100 for the full control effect; nearly all actives have a fitted effect of over 60% in size
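Recombinant glycosomal PGK reaction used 1,3-bisphosphoglycerate generated in-well by GAPDH (100nM final) in 100mM TEA pH 7.6, 5mM MgCl2, 0.01% Tween-20. After 60 minutes at room temperature, ATP was read by Kinase-Glo Plus luminescence end-point.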
Tb PFK block – T. brucei PFK enzyme inhibition; O15648; T. brucei PFK, ADP-Glo luminescence; Potency, µM (doses to about 57.5 µM), for inactives: top-dose activity, negative = inhibition, most hits filed as inhibitors; 0.17% of 330,000 active;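 note: 0% = uninhibited 1x PFK enzyme wells and -100% = no-enzyme wells; nearly all actives have a fitted effect of over 60% in size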
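Compounds were pin-transferred as a titration series up to 57 uM into substrate buffer (0.5 mM F6P, 0.1 mM ATP, pH 8.0), then 1.25 nM PFK was added and reactions ran 45 min before ADP-Glo detection.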
Rango dissoc inh – prevents RanGTP from dissociating the Rango-importin beta complex. Biochemical FRET Rango-importin beta, RanGTP-induced dissociation. Potency, µM (series often up to 46.1 µM), without a hit: at the top dose activity change, negative = inhibition. 0.071% of 340,000 active. AID 540253; calls by dose curve; note: % of control where 0% means no effect; nearly all actives have a fitted effect of over 45% in size
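Rango/importin beta premix (0.1/0.25 uM final), PBS + 1 mM DTT + 0.02% Tween-20 + 0.1% BSA; cpd 5 min RT; FRET pre-read; + RanGTP-RCC1 (0.6 uM Ran, 2 mM GTP, 0.2 uM RCC1); 45 min RT; FRET post-read, ex 430, em 486/530 nm.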
ELG1 repair inh – inhibitors of ELG1-dependent DNA repair in HEK293T cells; Potency, µM (doses to about 46.1 µM), for inactives: at the highest dose activity change, negative = inhibition, actives largely listed as inhibitors; 2.3% of 330,000 active; HEK293T ELG1-luciferase reporter, luminescence, 16 h; DNA damage induced by 5-fluorouridine; note: % is set by controls: 0 for no effect and ±100 for the full control effect; nearly all actives have a fitted effect of over 55% in size
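Quantitative HTS, concentration-response format. 2,000 cells/well co-treated with 5-fluorouridine and compound, 16 hr in 5% CO2 at 37 °C; ONE-Glo luminescence read after 30 min.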
PKM2 act – increases activity of human pyruvate kinase M2. P14618. purified PKM2, Kinase-Glo ATP luminescence, activation; response scale: 0% is enzyme alone, no compound. Potency, µM (top dose mostly 57.5 µM), for the others: at the top dose activation, actives largely listed as activators. 0.34% of 260,000 active. AID 1631; note: % is set by controls: 0 for no effect and ±100 for the full control effect; nearly all actives have a fitted effect of over 55% in size
Target sequence (P14618 whole entry, looked up): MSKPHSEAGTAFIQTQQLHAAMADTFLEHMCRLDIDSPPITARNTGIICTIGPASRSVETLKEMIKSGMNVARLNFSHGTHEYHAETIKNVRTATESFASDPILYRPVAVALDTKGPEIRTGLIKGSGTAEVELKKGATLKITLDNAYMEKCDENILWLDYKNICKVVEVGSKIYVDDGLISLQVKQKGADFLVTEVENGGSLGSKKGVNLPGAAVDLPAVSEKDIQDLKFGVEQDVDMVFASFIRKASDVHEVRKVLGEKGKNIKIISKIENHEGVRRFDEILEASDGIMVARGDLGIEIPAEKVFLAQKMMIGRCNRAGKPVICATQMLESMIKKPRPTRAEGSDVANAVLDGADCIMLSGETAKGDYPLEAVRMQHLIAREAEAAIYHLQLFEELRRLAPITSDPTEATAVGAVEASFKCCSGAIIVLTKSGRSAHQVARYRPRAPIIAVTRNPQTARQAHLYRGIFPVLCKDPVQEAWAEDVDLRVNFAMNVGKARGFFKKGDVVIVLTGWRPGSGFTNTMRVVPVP
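hPK-M2, >95% pure; 0.1 mM ADP / 0.5 mM PEP final; imidazole pH7.2 buffer w/ 7 mM MgCl2, 50 mM KCl; 1 h RT; Kinase-Glo lum. Intermediate enzyme activity for dual inhibitor/activator qHTS.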
Rango complex inh – Rango-importin beta binding inhibition | Potency, µM (top dose mostly 92.2 µM), for the others: at the highest dose inhibition of complex formation | Rango CFP/YFP FRET sensor + importin beta, 45 min | 0.031% of 340,000 active | AID 540263; calls by dose curve;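 note: 0% = DMSO wells and 100% = buffer wells lacking importin beta; nearly all actives have a fitted effect of over 15% in size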
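Inhibition scored from the CFP 486 nm/YFP 530 nm FRET ratio 45 min after adding 0.125 microM importin beta to 50 nM Rango biosensor preincubated 5 min with compound (room temperature, PBS with DTT, Tween-20, BSA). No-importin wells as positive control.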
An asterisk follows results filed as active; i = inactive; ? = inconclusive; nt = not tested or not shown; [ ] = another dose, or the depositor's remark. Unless noted, calls come from the whole dose curve; as a rule, active = well fitted curve in the direction sought with a large enough effect; inconclusive = small, poorly fitted or top-dose-only effect, or another doubt; inactive = no such curve, though single readings can be large; an effect the other way counts as inactive or inconclusive. Potency is the fitted concentration of half-maximal effect.

SMILES	Tb PGK inh	Tb PFK block	Rango dissoc inh	ELG1 repair inh	PKM2 act	Rango complex inh
CCOc1ccc2nc(NC(=O)C3CCCN(S(=O)(=O)c4c(C)noc4C)C3)sc2c1 (stereo not given)	-8.1%	-0.4%	-9.3%	?	-4.1%	2.2%
Cc1nn(-c2ccccn2)c2c1C(c1c(F)cccc1Cl)C1=C(N2)c2ccccc2C1=O (stereo not given)	nt	0.9%	nt	14.6µM*	-12.5%	nt
COc1ccc(CCNc2oc(Cc3cccc4ccccc34)nc2C#N)cc1OC	-12.2%	0.2%	3.0%	16.4µM*	8.4%	-5.3%
COc1ccccc1-c1cc(C(=O)N/N=C/c2ccoc2)c2ccccc2n1	-6.5%	-3.0%	9.5%	?	3.6%	-0.3%
O=C1/C(=C/c2ccncc2)Oc2cc(OS(=O)(=O)c3ccccc3)ccc21	-3.0%	0.0%	-27.1%	?	11.3%	-1.6%
COc1ccc2cc3c(N)nn(C(=O)Cc4ccccc4OC)c3nc2c1	-5.2%	-4.6%	1.5%	?	6.3%	-2.3%
O=C(C[C@@H]1C/C=C\CC[C@@H](Cc2ccc(F)cc2)C(=O)OC[C@@H]2CCCN2C1=O)N[C@H](CO)Cc1ccccc1	8.6%	-2.2%	-9.1%	?	nt	0.3%
CCc1ccc(S(=O)(=O)c2cn(Cc3ccccc3)c3cc(N4CCCC4)c(F)cc3c2=O)cc1	-5.0%	nt	nt	nt	nt	nt
CS(=O)(=O)N1CCc2cc(-c3csc(NC(=O)Cc4ccccc4)n3)ccc21	nt	2.5%	-12.5%	18.4µM*	7.4%	-0.8%
O=C(O)c1ccccc1NS(=O)(=O)c1ccc(NN=Cc2ccc(F)cc2)c([N+](=O)[O-])c1	-29.5%	20.2%	-1.0%	4.0%	nt	-0.1%
Nc1nc(Br)c2ccccc2c1-c1ccccc1	-3.9%	-6.9%	13µM*	?	0.9%	?
CC(=O)N1CCc2cc(S(=O)(=O)CCC(=O)Nc3ccc(C)cc3Br)ccc21	-15.2%	nt	nt	nt	nt	nt
CCOC(=O)c1[nH]c2ccc(F)cc2c1NC(=O)c1cc(OC)c(OC)c(OC)c1	-5.2%	2.6%	-14.1%	7.31µM*	4.1%	0.1%
Cc1ccc(-c2cc(C(F)F)n3ncc(C(=O)N4CCCCC4c4cccnc4)c3n2)cc1 (stereo not given)	8.6%	5.7%	-6.8%	18.3µM*	1.1%	?
O=c1[nH]c2cc3c(cc2cc1CN(Cc1cccnc1)C(=S)NCc1ccco1)OCCO3	18.7%	?	-11.6%	9.2µM*	9.2%	-2.9%
C=CCN1C(=O)c2ccc(C(=O)NCCc3ccc(F)cc3)cc2C1=O	1.0%	nt	19.3%	nt	nt	-3.5%
O=C1NN(c2ccccc2)C(=O)/C1=C\c1ccccc1OCC(=O)N1CCOCC1	i	19.0%	-0.4%	9.2%	10µM*	-0.8%
CCNc1ccc(C(=O)OCC(=O)Nc2cc(C)on2)cc1[N+](=O)[O-]	1.0%	-22.2%	-3.9%	11.7%	nt	?
CCCCCC(=O)Nc1cc(S(=O)(=O)O)cc2cc(S(=O)(=O)O)cc(O)c12	1.12µM*	nt	?	nt	nt	?
COc1ccc(C(=O)Nc2cccc(OCc3cc(=O)n4c5c(sc4n3)CCCC5)c2)cc1	-3.8%	nt	nt	nt	nt	nt
O=C(Nc1nc2ccccc2[nH]1)c1ccccc1F	8.91µM*	?	-10.3%	?	-92.0%	-1.9%
COc1ccc(Cl)cc1S(=O)(=O)N1CCC(C(=O)NCCC2=CCCCC2)CC1	-0.3%	1.9%	-2.2%	-8.1%	-6.0%	-0.2%
O=C(c1cn(-c2ccccc2)nc1-c1ccccc1)N1CCOCC1	-3.7%	0.9%	2.0%	12.5%	-5.4%	0.4%
CCOC(=O)C1=C(COC(=O)/C=C/c2ccc(OC)cc2)NC(=O)NC1C (stereo not given)	-6.4%	0.0%	-0.2%	?	nt	-4.1%
COc1ccc(C(C)(C)C)cc1NC(=O)COC(=O)CN1C(=O)NC2(CCCCC2C)C1=O (stereo not given)	2.1%	-2.0%	26.9%	15.1%	nt	-1.5%
SMILES	Tb PGK inh	Tb PFK block	Rango dissoc inh	ELG1 repair inh	PKM2 act	Rango complex inh
COc1ccc(NC(=O)COC(=O)c2c3c(nc4ccccc24)CCCC3)cc1	-4.0%	-3.8%	-5.5%	16.4µM*	-7.5%	3.8%
CC1=Nc2ccccc2N=C(NC(=O)CSC(=S)N2CCN(C)CC2)C1c1ccccc1 (stereo not given)	-6.5%	-1.7%	-18.8%	-10.6%	0.6%	0.5%
COc1ccc(NC(C)=O)cc1NC(C)c1nc2sc(C)c(C)c2c(=O)[nH]1 (stereo not given)	-7.6%	3.1%	-5.8%	20.6µM*	0.2%	-3.0%
O=C(O)/C(=C\c1ccccc1)c1ccc2ccccc2c1	-15.3%	nt	-0.1%	nt	nt	2.7%
CCCc1nc2ccccc2c(=O)n1/N=C/c1ccc(O)cc1O	-0.3%	5.0%	-20.2%	?	18.8%	0.4%
O=C(c1ccco1)N1CCN(c2ncnc3c2nnn3Cc2ccccc2Cl)CC1	-8.6%	-2.3%	3.7%	23.1µM*	7.2%	0.0%
CCOC(=O)C1=C(c2ccccc2)NC(SCC(=O)NC2CCCCC2)=C(C#N)C1c1ccco1 (stereo not given)	8.1%[11.5 µM]	3.1%	0.2%	18.4µM*	0.4%	-2.0%
Nc1cc(S(=O)(=O)Nc2ccc(Cl)cc2)ccc1N1CCOCC1	4.1%	-7.3%	-7.8%	14.6µM*	-1.2%	9.8%
COc1ccc(OCCNC(=O)c2ccccc2OCC(=O)Nc2ccc(NC(C)=O)cc2)cc1	-4.2%	6.2%	-5.2%	16.4µM*	-4.3%	?
CNc1oc(Cc2cccc3ccccc23)nc1C#N	-4.6%	-4.2%	-17.3%	0.4%	6.1%	?
CCC1(C)Cc2nc3sc(C(=O)O)c(N)c3cc2CO1 (stereo not given)	7.7%	-0.6%	18.4µM*	?	-2.6%	?
c1ccc(-c2nnc(-c3ccccc3)c(-c3c[nH]c4ccccc34)n2)cc1	-7.8%	-7.2%	-10.1%	-5.8%	-2.9%	?
COC(=O)c1c(N2C(=O)[C@H]3[C@@H](C2=O)[C@]2(C(=O)Nc4c2ccc(C)c4C)N2CCC[C@@H]32)sc(C)c1C	-2.5%	-2.1%	-1.4%	6.51µM*	7.3%	-1.5%
CCOc1ccc2oc(C(=O)N3CC(C)OC(C)C3)c(C)c2c1 (stereo not given)	-0.9%	2.9%	-1.5%	9.1%	1.5%	1.3%
Cc1cn2c(=O)cc(COC(=O)c3ccc(NC(=O)c4ccc(C(C)(C)C)cc4)cc3)nc2s1	i	nt	nt	nt	nt	nt
CCOc1ccc(CCNC(=O)c2ccc3nc(N4CCOCC4)sc3c2)cc1OCC	-4.2%	2.3%	-5.7%	23.1µM*	6.6%	0.1%
CC(C)(C)C(=O)/C(=C\c1ccc([N+](=O)[O-])cc1)n1cncn1	nt	-10.2%	nt	11.6µM*	?	nt
